Screening data (PubChem BioAssay)
KAT2A inh = blocks human GCN5L2 histone acetyltransferase; Q92830; GCN5L2 HAT assay, ThioGlo1 CoA-SH fluorescence; Potency, µM (doses to about 58.9 µM), inactives show at the highest dose activity change, negative = inhibition, usual class: inhibitors; 390,000 tested, 0.21% active; AID 504327
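Enzyme at 20nM final was mixed with library compounds for 15 min at room temperature. Peptide H3(1-25) at 75uM, acetyl-CoA at 70uM and ThioGlo1 at 50uM were then added. Plates were read immediately and after 20 min (Ex340nm/Em540nm).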
ALOX12 inh = ALOX12 (human) lipoxygenase inhibition. 580,000 tested, 1.1% active. purified 12hLO, xylenol orange hydroperoxide absorbance. P18054. Potency, µM (doses to about 108 µM), without a hit: top-dose activity change, negative = inhibition, actives largely listed as inhibitors. AID 1671190
Target sequence (P18054 whole entry, looked up): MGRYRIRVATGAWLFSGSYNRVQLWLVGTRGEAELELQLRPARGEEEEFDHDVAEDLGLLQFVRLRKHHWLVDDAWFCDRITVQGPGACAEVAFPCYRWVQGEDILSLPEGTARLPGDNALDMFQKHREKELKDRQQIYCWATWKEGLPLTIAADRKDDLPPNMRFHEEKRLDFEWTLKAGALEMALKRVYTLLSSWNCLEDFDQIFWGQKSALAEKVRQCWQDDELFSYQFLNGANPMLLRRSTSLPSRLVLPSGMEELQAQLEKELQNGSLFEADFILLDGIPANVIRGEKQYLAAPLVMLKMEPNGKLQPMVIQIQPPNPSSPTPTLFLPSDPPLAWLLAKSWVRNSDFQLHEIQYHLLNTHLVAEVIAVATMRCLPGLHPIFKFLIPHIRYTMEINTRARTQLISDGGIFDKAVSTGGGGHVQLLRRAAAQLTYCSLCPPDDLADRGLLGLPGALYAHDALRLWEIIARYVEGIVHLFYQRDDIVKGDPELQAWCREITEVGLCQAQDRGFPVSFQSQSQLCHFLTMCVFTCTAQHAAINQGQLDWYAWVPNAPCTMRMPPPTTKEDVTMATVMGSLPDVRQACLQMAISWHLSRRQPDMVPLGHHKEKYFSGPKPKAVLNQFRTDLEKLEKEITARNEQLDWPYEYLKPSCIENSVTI
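Hydroperoxide product was detected by ferrous iron/xylenol orange as the 573 to 405 nm absorbance ratio. Arachidonic acid at 40 uM (final) was turned over for 30 min at room temperature by 150 nM human 12hLO, pH 7.0 Hepes buffer, after 15 min compound preincubation.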
VDR inhibitor = vitamin D3 receptor (human) inhibition; P11473; VDR-SRC2-3 peptide fluorescence polarization, 2 h; 400,000 tested, 0.93% active; AID 504847; Potency, µM, inactives show max response, negative = inhibition, usual class: inhibitors
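Two reagent solutions held at 4 deg C in the dark were dispensed, compounds pinned at 23 nl, and the mixture incubated 2 h at room temperature. Read-out: fluorescence polarization of VDR–SRC2-3 peptide binding.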
PLK1 PBD block = blocks phosphopeptide binding to human PLK1 polo-box domain | AID 720504 | 360,000 tested, 2.8% active | Potency, µM, for inactives: max response, negative = inhibition, most hits filed as inhibitors | Plk1 PBD binding of FITC phosphopeptide, fluorescence polarization; also: series mostly up to about 57 µM; nearly all actives have a fitted effect of over 65% in size
* marks the source's active call; other numbers are inactive results; i = inactive; ? = inconclusive; · = no result given; ! = a repeat was not active; [ ] = remark or other dose. Sampled rows, rich in hits. Any-hit rate of the full collection: about 3%. Calls follow the shape of the dose curve; as a rule, active = well fitted curve in the direction sought with a large enough effect; inconclusive = small, poorly fitted or top-dose-only effect, or another doubt; inactive = no such curve, though single readings can be large; an effect the other way counts as inactive or inconclusive. % is scaled to controls: 0 for no effect and ±100 for the full control effect; potency is read from the fitted curve at half-maximal effect.

SMILES	KAT2A inh	ALOX12 inh	VDR inhibitor	PLK1 PBD block
COc1ccc(C(=O)Oc2cccc(/C=N/NC(N)=S)c2)cc1	1%	40µM*	-2%	-9%
O=C1C(Nc2ccccc2)=C/C(=N/S(=O)(=O)c2cccs2)c2ccccc21	-5%	·	-14%	-24%
Cc1ccc(CNC(=O)C2CC2)cn1	·	25%	·	·
O=C(CSC1=NCCS1)c1ccc(Cl)cc1	-24%	-10%	79µM*	?
COc1cc(/C=C/C(=O)NC2CCCCC2)cc(OC)c1OC	?	-2%	?	27µM*
O=C1C(Cl)=C(NCCN2CCOCC2)C(=O)c2ccccc21	-17%	?	-13%	0%
COc1ccc(OC)c(S(=O)(=O)Nc2ccc(-c3ccc4nncn4n3)cc2)c1	-4%	?	-17%	27µM*
CCCn1nc(C(=O)N2CCN(c3ccc(C(C)=O)cc3)CC2)c2ccccc2c1=O	·	-29%	·	·
CCCCCC[N+](C)(C)CCSSCC[N+](C)(C)CCCCCC	0%	126%	8.9µM*	1.2µM*
CCC(COC)Oc1cc(NCc2ccccc2)c2ncn(C(C)C)c2c1 (stereo not drawn)	0%	-47%	22µM*	?
CN1CCN(C(=O)C2CCCN(c3nc(Cl)nc4nc[nH]c34)C2)CC1 (stereo not drawn)	·	-9%	·	·
O=[N+]([O-])c1ccc(COc2ccccc2/C=N/O)cc1	-5%	0%	-7%	5%
CC(Oc1ccc(-n2cnnn2)cc1)C(=O)Nc1ccccc1Sc1ccccc1 (stereo not drawn)	·	-1%	·	·
COc1ccc(/C=C/C(=O)c2ccc(C(C)(C)C)cc2)c(OC)c1OC	·	-2%	·	·
Cc1cc(C(=O)N2CCCCCC2)sc1C	·	5%	·	·
O=c1oc2ccccc2c(NC2CCCC2)c1NS(=O)(=O)c1ccc(F)c(F)c1	·	-6%	·	·
NC(CS)C(=O)O (stereo not drawn)	11%	·	45µM*	·
CCCNC(=O)c1ccc(NC(=O)c2ccc(Cl)cc2)cc1	·	19%	·	·
COCC(=O)Nc1ccc(N2CCOCC2)c(S(=O)(=O)Nc2ccccc2OC)c1	-17%	?	?	11µM*
CCCCCNC(=O)C(c1cccc2ccccc12)n1c(=O)c(-c2ccco2)nc2ccccc21 (stereo not drawn)	·	10µM*	·	?
CCC(NS(=O)(=O)c1ccc(C)cc1)C(=O)N1CCN(c2ccccn2)CC1 (stereo not drawn)	1%	27%[57.4 µM]	-4%	-6%
CC(C)c1nc(N2CCN(C(=O)C(=O)N3CCCC3)CC2)c(C#N)c2c1CCCC2	·	12%	·	·
COc1ccc(-c2nc(S(=O)(=O)c3ccc4c(c3)OCCO4)c(N3CCN(C)CC3)o2)cc1	·	35µM*	·	·
Cc1cccc(NC(=O)c2ccccc2NC(=O)c2nc(-c3ccccc3)oc2C)c1	·	35µM*	·	·
Cc1nnc(SCC(=O)c2c(N)n(C)c(=O)n(C)c2=O)[nH]c1=O	-3%	305%	-15%	24µM*
SMILES	KAT2A inh	ALOX12 inh	VDR inhibitor	PLK1 PBD block
CCOC(=O)N1CCN(C2CCCN(Cc3cc(C)ccc3-n3cccn3)C2)CC1 (stereo not drawn)	·	90%	·	·
CCC(Oc1ccccc1Cl)C(=O)O (stereo not drawn)	·	-7%	·	·
CC(=O)N1CCN(C(=S)c2ccc([N+](=O)[O-])cc2)CC1	-12%	?	-6%	?
CCNC(=O)NC(=O)C(C)Sc1ccc(F)cc1 (stereo not drawn)	·	-4%	·	·
CC(/C=C/C=C/c1ccccc1)=N\NC(=O)C1CC1c1ccc(C(C)(C)C)cc1 (stereo not drawn)	·	7%	·	·
O=C(NC(=S)Nc1cc(-c2nc3ccccc3[nH]2)ccc1Cl)c1ccc2c(c1)OCO2	-13%	?	-17%	24µM*
CCc1c(C)sc(NC(=O)c2cc(CC(C)C)on2)c1C#N	-3%	9%	-23%	15µM*
CC(=O)C1=C(O)C(=O)N(c2cccc(Br)c2)C1c1ccc(Br)cc1 (stereo not drawn)	1%	?	-28%	-23%
CC(Cc1cccs1)NC(=S)Nc1ccc(Cl)cc1 (stereo not drawn)	-1%	40µM*	3%	-14%
COc1ccc(OC)c(CCNC(=O)CCc2nnc3ccc(N4CCCCC4)nn23)c1	-30%	-6%	-1%	2%
Cc1noc(NS(=O)(=O)c2ccc(N/C=C\C(=O)c3cccc4ccccc34)cc2)c1C	?	?	?	24µM*
O=[N+]([O-])c1ccc(N/N=C/c2ccc[nH]2)cc1	-9%	35µM*	0%	12%
Fc1ccc(-c2nc(COc3ccccc3F)co2)cc1	·	-6%	·	·
Cc1cn([C@H]2C[C@H](O)[C@@H](CNCc3cccn3-c3ccncc3)O2)c(=O)[nH]c1=O	·	4%	·	1.1µM*
C=CC(=O)NC(NC(=O)C=C)c1ccc(Cl)cc1	·	6%	·	·
CC(C)(C)NC(=O)C(c1ccncc1)N(C(=O)Cn1nnc(-c2ccc(F)cc2)n1)c1ccc(F)cc1 (stereo not drawn)	-2%	-3%	-22%	-16%
O=C(Cn1nnc(-c2ccccc2)n1)Nc1ccc2c(c1)OCO2	2%	69%	-4%	-13%
Cc1ccc(C)c(N2CCN(c3ncnc4c3cnn4-c3ccccc3)CC2)c1	-2%	11%	?	27µM*
O=C(Cc1ccc2c(c1)CCCC2)Nc1ccccc1Br	6%	?	-22%	24µM*
COc1ccc(/C=C/C(=O)c2ccncc2)c2ccccc12	-6%	?	25µM*	6%
O=S(=O)(NC(=S)c1ccccc1)c1ccc(Cl)cc1	-2%	?	-10%	15µM*
O=c1c(-c2ccc(F)cc2)[n+]([O-])c2ccccc2n1OCc1ccccn1	-4%	-11%	?	21µM*
CC(C)(C)Cc1nnc(NC(=O)Cc2cccs2)s1	-2%	45µM*	4%	19µM*
CCOC(=O)C1=C(C)OC(n2cccc2)=C(C#N)C1c1cc(OC)c(OC)c(OC)c1 (stereo not drawn)	·	-1%	·	·
